hDAT+cocaine – changed human dopamine transporter uptake under cocaine IC80 | 1.3% of 110,000 active | Q01959 | B-score at 10 µM | LLC-PK1 hDAT cells, [14C]-dopamine uptake with cocaine IC80; actives deviate in either direction;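 active = Z score or B-score, a plate-position-corrected score, falls beyond the plate's 99.7% confidence bounds, in either direction; inactive = both scores lie inside the 99.7% bounds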;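 also: scored against the spread of the other compound wells on the same plate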
S1P2 ag – agonists of human S1P2 receptor; AID 729; activation, % at 4.5 µM; S1P2-expressing cell line, agonist reporter read-out; 0.46% of 97,000 active; in the data active = activation above about 16%;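 also: 0% = vehicle low control and 100% = maximal reference agonist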
Target sequence (O95136 whole entry, looked up): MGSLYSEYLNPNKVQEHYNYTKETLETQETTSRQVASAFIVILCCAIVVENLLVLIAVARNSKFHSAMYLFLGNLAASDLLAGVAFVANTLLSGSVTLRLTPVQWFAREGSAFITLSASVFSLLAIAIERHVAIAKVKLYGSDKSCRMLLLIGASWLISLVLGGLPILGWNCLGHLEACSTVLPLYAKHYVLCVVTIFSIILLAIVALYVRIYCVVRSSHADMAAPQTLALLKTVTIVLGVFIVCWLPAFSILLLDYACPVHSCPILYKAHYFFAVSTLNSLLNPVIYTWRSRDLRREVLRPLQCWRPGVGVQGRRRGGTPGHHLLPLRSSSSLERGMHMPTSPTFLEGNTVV
GALR2 antag – GALR2 (human) receptor antagonism; O43603; GALR2-expressing cells, antagonist mode; inhibition, % at 4 µM; 0.39% of 140,000 active; in the data active = inhibition above about 27%;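 also: cells stimulated with galanin 1-16 at roughly its EC80; 0% = agonist challenge control and 100% = basal control without agonist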
S1P2 antag – S1P2 (human) receptor antagonism | inhibition, % at 5 µM | cell-based S1P2 antagonist assay, inhibition at 5 uM | 0.21% of 97,000 active | O95136 | AID 736; in the data active = inhibition above about 45%;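 also: CRE beta-lactamase reporter cells expressing human S1P2 stimulated with S1P; 0% = agonist at EC80 alone and 100% = agonist plus reference antagonist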
GALR2 agonist – activates the human galanin receptor 2 | GALR2-expressing cells, agonist activation read-out | activation, % (test concentration not listed) | 0.48% of 140,000 active | O43603 | AID 803; in the data active = activation above about 5%, passing the limit was not always enough;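 also: 0% = vehicle buffer wells and 100% = reference agonist at full effect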
An asterisk follows results filed as active; . = no result given. In the library only some 2.1% were active in any assay of this set; here they are far more common.

SMILES	hDAT+cocaine	S1P2 ag	GALR2 antag	S1P2 antag	GALR2 agonist
O=c1ccn(Cc2ccccc2)c(=O)n1Cc1ccccc1	2.79*	0.0	-4.1	-3.6	-1.0
O=c1[nH]c(=S)ccn1C1OC(CO)C(O)C1O (configuration not stated)	-0.129	.	.	.	.
O=C(C1COc2ccccc2O1)N1CCc2ccccc2C1 (configuration not stated)	0.152	-5.4	-1.1	5.1	-1.8
NC(=O)CCNC(=O)c1ccc(Cl)cc1	-0.0533	44.0*	-8.2	25.3	-2.0
COc1c(N2C[C@@H]3CCCN[C@@H]3C2)c(F)cc2c(=O)c(C(=O)O)cn(C3CC3)c12	1.26	.	.	.	.
Cc1cccc(C(=O)N/N=C/c2ccc(OCC(=O)N3CCCCC3)cc2)c1	2.19*	-3.5	11.0	-17.1	-0.7
CCC(C)(C(=O)NC1CCCCC1)N(Cc1ccco1)C(=O)c1ccccn1 (configuration not stated)	-0.371	-1.9	1.0	-14.1	-1.0
Cc1cc2ccccc2c(=O)n1CC(=O)NCC(=O)N(C)Cc1ccccc1	-7.75*	.	7.0	.	-0.3
COc1ccc(NC(=O)CC2C(=O)N(c3ccc(F)cc3)C(=S)N2NC(=O)c2ccccc2)cc1 (configuration not stated)	.	.	0.8	.	-1.1
CCC(=O)NC(=S)Nc1ccc(Cl)cn1	2.22*	-4.6	1.7	19.7	0.3
CCOCCCn1c(SCC(=O)/C(C#N)=C(\C)N)nc2ccccc2c1=O	.	.	-1.7	.	-0.5
O=C(CC1C(=O)NC2CCCCC2N1C(=O)c1ccc(F)cc1)Nc1ccccc1 (configuration not stated)	2.9*	-1.4	-6.4	-3.4	-1.2
CCn1ncc2c(OCc3ccc(C#N)cc3)cc(C)nc21	0.000396	-0.3	4.7	-6.7	-0.2
CC(=O)Nc1nnc(SCC(=O)NCCOc2ccccc2)s1	-8.01*	-2.2	-5.8	10.3	-1.4
CCOC(=O)c1sc2nccc(N(C)C)c2c1N=CNOCc1c(F)cccc1Cl	0.992	32.9*	-16.3	-15.9	0.1
O=C(c1ccccc1NS(=O)(=O)c1cccs1)N1CCCC1	-0.0169	-6.3	4.7	0.7	-3.9
CC(=O)Oc1ccc2c(C)cc(=O)oc2c1	0.027	-2.5	2.5	-14.3	1.7
O=[N+]([O-])c1ccccc1N/N=C/c1c[nH]c2ccccc12	-1.13	-3.4	9.2	3.7	-2.5
COc1cccc(Nc2nc(-c3sc(N)nc3C)cs2)c1	2.21*	-1.7	13.7	12.0	-1.1
CCCCN(CCCNC(=O)c1ccc2nc(N3CCOCC3)sc2c1)Cc1ccccc1	2.62*	1.0	-5.7	-7.6	-0.9
CN(CCOc1ccc(-c2ccn(S(=O)(=O)c3cccc4ccccc34)n2)cc1)c1ccccn1	-8.28*	-6.6	5.8	6.0	-4.3
O=c1c2c(-c3ccccc3)csc2ncn1/N=C/c1c2ccccc2cc2ccccc12	-0.113	18.4*	-11.2	15.1	-0.5
Cc1cc(C)n(-c2nc(NCC(C)O)c3c4c(sc3n2)CCCC4)n1 (configuration not stated)	-0.837	-5.0	-10.8	6.3	8.8*
C#CCSc1nc(-c2ccccc2)cc(C(F)(F)F)c1C#N	1.1	-1.7	6.1	-3.5	-0.8
COc1ccc(C)cc1NS(=O)(=O)c1ccc(NS(=O)(=O)c2ccc(NC(C)=O)cc2)cc1	3.87*	-2.3	-7.5	-0.6	-0.3
SMILES	hDAT+cocaine	S1P2 ag	GALR2 antag	S1P2 antag	GALR2 agonist
CCN1C(C(=O)c2ccccc2)=C(Nc2ccccc2C)c2ccccc2S1(=O)=O	.	.	3.6	.	-1.6
COc1cc(CNC(=O)c2ccc3c(c2)S(=O)(=O)c2ccccc2C3=O)cc(OC)c1	0.222	.	.	.	.
O=C(O)C(Cc1ccccc1)N1C(=O)/C(=C/c2cccc3ccccc23)SC1=S (configuration not stated)	-2.7*	-7.3	2.9	20.2	-2.3
O=[N+]([O-])c1nn(-c2ccc3c(c2)OCCO3)n(O)c1=NCc1ccccc1Cl	13.6*	-6.6	9.3	-5.7	-3.2
Cc1ccc(/C=C2\C(=O)Nc3ccccc32)o1	.	.	1.2	.	-0.9
COc1c(Cl)cc(C(=O)Nc2ccccc2-c2ccccc2)cc1Cl	.	-2.1	3.9	-10.1	-2.1
O=C(CSc1nccn1Cc1ccccc1)NCc1ccccc1	-0.412	-1.6	-8.4	-4.6	-2.1
CC(C)(CO)Nc1ccc([N+](=O)[O-])cc1[N+](=O)[O-]	-2.64*	-4.0	4.4	10.6	-1.5
COC(=O)c1sccc1NC(=O)c1cc(OC)cc(OC)c1	-8.01*	0.5	-14.9	-24.7	-0.2
COc1cc(N2CCCC2)c(OC)cc1/C=C(/C#N)c1ccc(F)cc1	-1.63	-5.7	5.6	32.3	-4.1
Clc1ccc(-c2ccc(/C=N/Nc3cc(N4CCOCC4)nc(N4CCOCC4)n3)o2)cc1	0.421	53.8*	-10.2	-69.1	29.6*
CCC(Sc1nc2cc(OC)c(OC)cc2c(=O)n1Cc1ccco1)C(=O)NCCOC (configuration not stated)	0.445	17.8*	2.6	-47.7	1.0
Cc1ccccc1C(=O)N1CCN(c2ncnc3c2cnn3-c2ccccc2)CC1	-5.34*	-9.2	3.2	7.6	0.0
O=C(Nc1ccccc1)N1CCc2ccccc21	0.509	-3.8	14.5	-5.9	-2.5
Cc1nn(-c2ccccc2)c(N2CCCC2)c1/C=N/n1cnc2scc(-c3ccccc3)c2c1=O	2.3	-8.8	-5.0	22.6	-1.6
CCOc1cccc(C(=O)NC(=S)Nc2ccc(N3CCCC3)cc2)c1	0.759*	-8.6	-11.3	17.8	-3.2
COc1ccccc1CN=c1c([N+](=O)[O-])nn(-c2ccc3c(c2)OCCO3)n1O	.	.	-1.2	.	-1.4
c1ccc2c(c1)OCC(c1nnc3sc(-c4ccc5c(c4)OCO5)nn13)O2 (configuration not stated)	-8.61*	-6.3	2.9	3.9	-2.1
Cc1ccc(C(=O)NCCc2csc(C)n2)cc1	2.56*	-4.4	-1.8	-22.3	-3.1
COc1cc(-c2nnc(COC(=O)c3cc(C)nc4ccc(C)cc34)o2)cc(OC)c1OC	0.00244	27.4*	-24.5	-37.2	0.5
c1ccc(-n2nnnc2Oc2cccc3cccnc23)cc1	-0.119	-9.4	-1.4	16.4	-3.1
CN(C)c1ccc(CC(=O)c2nc3ccccc3s2)cc1	.	.	-1.6	.	0.4
COc1ccc(Cl)cc1C(=O)Nc1ccccc1N1CCN(C)CC1	3.49*	0.0	-9.9	-0.7	-2.1
CC(NC(=O)Nc1cccc([N+](=O)[O-])c1)(C(F)(F)F)C(F)(F)F	-3.02*	0.9	2.0	-8.6	0.2
CC1(C)CC(=O)/C(=C(/O)Cc2ccccc2)C(=NCCc2ccccc2)C1	.	.	-5.5	.	-1.9
COc1cccc(C(=O)CSc2nnnn2C2CCCCC2)c1	1.17	-2.5	0.2	-8.0	-1.1
Clc1ccc(CNCc2cccs2)cc1Cl	.	.	8.5	.	0.3
COc1ccc(-c2nnn(CCc3nn[nH]n3)n2)cc1	-1.78	-8.4	8.6	2.4	-0.3
Cc1cc(C)n(-c2nc(NCC(C)O)c3c4c(sc3n2)COC(C)(C)C4)n1 (configuration not stated)	1.66	-5.8	-2.6	1.3	-1.1
